Measured values as given in PubChem BioAssay (NCATS).
Several values for one entry are separate records, joined by “and”; a condition that tells them apart may be missing. Equal values may be shown once. Unmarked numbers belong to inactive results. Inconclusive results are not listed. Where a call stands in place of a potency, no number is given. Activity calls are given as the source filed them. Unless noted, calls come from the whole dose curve; as a rule, active = well fitted curve in the direction sought with a large enough effect; inconclusive = small, poorly fitted or top-dose-only effect, or another doubt; inactive = no such curve, though single readings can be large; an effect the other way counts as inactive or inconclusive.

Columns and labels:
[1] = target: Arylsulfatase A (Homo sapiens) (UniProt P15289); assay: qHTS screen for enhancers of Arylsulfatase A (ASA1): LOPAC Validation Assay (AID 720538); note: potency is the fitted concentration of half-maximal effect
Procedure, shortened: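 Cell-based enhancement test: residual ASA activity in SV40-transformed I179S patient fibroblasts is measured by pNCS turnover (0.5mM final, 14h, room temperature) following 48h compound incubation; higher fluorescence indicates activation.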

[2] = qHTS for compounds that reverse cellular toxicity of Amyloid beta (A-beta) peptide in yeast: LOPAC Validation Assay (AID 720559)
Procedure, shortened: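 Here, A-beta-toxic yeast grow with test compounds at 30 C for 48 hr before optical density at 600 nm is recorded; data are normalized against DMSO and the FeCl3-clioquinol control.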

[3] = qHTS for Activators of Parkin Expression: LOPAC Validation Assay (NLuc Reporter) (AID 720572; note: potency is the fitted concentration of half-maximal effect)
Procedure, shortened: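 Compound effects on Parkin promoter activity were measured as NanoLuc luminescence after 24 h at 37 C. The neuronal reporter line also carried FLuc, which was read first. LOPAC compounds were tested at 7 concentrations, with normalization to DMSO (0%) and positive control (100%).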

[4] = qHTS for Activators of Parkin Expression: LOPAC Validation Assay (FLuc Reporter) (AID 720573)
Procedure, shortened: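 Readout is FLuc luminescence from neuronal reporter cells (Parkin promoter, FLuc plus NLuc) after 24 h compound exposure in dose response. Values normalized to neutral DMSO and positive-control compounds.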

[5] = target: T1, Hexokinase-4 (Homo sapiens) + Glucokinase regulatory protein (Homo sapiens) (UniProt P35557+Q14397); assay: qHTS assay for inhibitors of recombinant human GCK-GKRP interaction: Diaphorase-coupled assay (AID 743205)
Procedure, shortened: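 Signal derives from resorufin generated by diaphorase, linked to GCK turnover of glucose (5 mM) and ATP (0.4 mM). Enzyme complex was added after a 20-minute compound preincubation and monitored for 30 minutes.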

[6] = target: T1, Hexokinase-4 (Homo sapiens) + Glucokinase regulatory protein (Homo sapiens); assay: qHTS assay for inhibitors of recombinant human GCK-GKRP interaction: ADP-Glo assay (AID 743206)
Procedure, shortened: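 Pin-transferred compounds meet a 15 nM GST-GCK/15 nM FLAG-GKRP/2 uM S6P mix (dispense concentrations). ATP is then added to 0.4 mM final with 5 mM glucose, and the reaction runs 60 min at room temperature. ADP is quantified luminescently.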

[7] = target: T1, Hexokinase-4 (Homo sapiens) + Glucokinase regulatory protein (Homo sapiens); assay: qHTS assay for inhibitors of recombinant human GCK-GKRP interaction: HTRF assay (AID 743207)
Procedure, shortened: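 Titration screening format: recombinant GST-GCK and FLAG-GKRP at 5 nM, S6P at 2 uM, labelled anti-tag antibodies, 60 min at RT, dual-wavelength HTRF readout.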

[8] = qHTS assay for small molecule agonists of the antioxidant response element (ARE) signaling pathway measured by Nrf2-dependant transcriptional activity (AID 720636; active = well fitted curve in the direction sought with a large enough effect in the repeat runs; an effect the other way counts as inactive or inconclusive;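 note: HepG2 cells with an ARE-driven luciferase reporter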)
Procedure, shortened: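 In HepG2 cells engineered with an Nrf2-responsive luciferase gene, ARE induction was quantified as luminescence after 16 hr compound treatment at 37 C.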

[9] = qHTS assay for small molecule antagonists of the retinoid-related orphan receptor gamma (ROR-gamma) signaling pathway - cell viability counter screen (AID 720652; active = well fitted curve in the direction sought with a large enough effect in the repeat runs; an effect the other way counts as inactive or inconclusive;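 note: CHO reporter cells with doxycycline-induced ROR-gamma expression; series mostly up to about 92 µM; compound exposure lasted 16 hr before ATP read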)
Procedure, shortened: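 ATP-based viability readout in the ROR-gamma reporter CHO cells after 16 hr compound exposure under doxycycline induction.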

[10] = qHTS assay for small molecule agonists of the antioxidant response element (ARE) signaling pathway measured by Nrf2-dependant transcriptional activity - cell viability counter screen (AID 720653; active = well fitted curve in the direction sought with a large enough effect in the repeat runs; an effect the other way counts as inactive or inconclusive); details: ARE-bla HepG2 viability, CellTiter-Glo ATP luminescence, 16 h; max response: hits give low values
Procedure, shortened: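 Cytotoxicity counter screen: intracellular ATP quantified by CellTiter-Glo luminescence in the same ARE-bla HepG2 plates, after 16 h compound exposure and a 2 h beta-lactamase substrate step.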

[11] = qHTS Assay for Identifying Gametocytocidal Compounds (AID 743244);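 note: actives lower the fluorescent signal which means gametocytes are killed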; details: P. falciparum 3D7 stage III-V gametocytes, alamarBlue, 72 h; max response: hits give low values
Procedure, shortened: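 A resazurin-based viability read-out was applied to mature P. falciparum gametocytes: 72 h compound treatment, then 24 h dye incubation, with falling fluorescence signalling gametocytocidal effect.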

[12] = qHTS assay for cell viability of HEK293 cells (AID 743288); details: ATP luminescence (CellTiter-Glo), 18 h; max response: hits give low values; note: nearly all actives have a fitted effect of over 50% in size
Procedure, shortened: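 HEK293, 18 h, 37 C, ATP luminescence. Cells at 2,000/well were allowed at least 5 h to settle before dosing; CellTiter-Glo developed 30 min at RT.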

[13] = qHTS assay for cell viability of the p53RE-bla HCT-116 cell line (AID 743292); note: nearly all actives have a fitted effect of over 55% in size
Procedure, shortened: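 Intracellular ATP of p53RE-bla HCT-116 cells measured by luciferase luminescence following 16 h compound incubation at 37 C; DMSO-only wells served as vehicle controls.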

T1 sequence (P35557 whole entry, looked up): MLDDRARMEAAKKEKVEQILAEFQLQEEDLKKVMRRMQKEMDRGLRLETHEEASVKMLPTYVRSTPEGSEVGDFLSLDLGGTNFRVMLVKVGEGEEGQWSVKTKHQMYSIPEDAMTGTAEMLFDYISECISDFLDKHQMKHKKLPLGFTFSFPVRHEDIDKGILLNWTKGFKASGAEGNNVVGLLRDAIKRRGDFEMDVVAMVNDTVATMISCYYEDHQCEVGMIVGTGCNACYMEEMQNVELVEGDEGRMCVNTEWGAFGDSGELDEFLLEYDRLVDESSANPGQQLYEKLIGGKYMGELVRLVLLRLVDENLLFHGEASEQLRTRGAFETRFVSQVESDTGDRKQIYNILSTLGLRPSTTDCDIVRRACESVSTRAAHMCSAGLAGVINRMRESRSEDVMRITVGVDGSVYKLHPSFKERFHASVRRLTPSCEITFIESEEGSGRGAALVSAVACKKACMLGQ
T1 sequence (Q14397 whole entry, looked up): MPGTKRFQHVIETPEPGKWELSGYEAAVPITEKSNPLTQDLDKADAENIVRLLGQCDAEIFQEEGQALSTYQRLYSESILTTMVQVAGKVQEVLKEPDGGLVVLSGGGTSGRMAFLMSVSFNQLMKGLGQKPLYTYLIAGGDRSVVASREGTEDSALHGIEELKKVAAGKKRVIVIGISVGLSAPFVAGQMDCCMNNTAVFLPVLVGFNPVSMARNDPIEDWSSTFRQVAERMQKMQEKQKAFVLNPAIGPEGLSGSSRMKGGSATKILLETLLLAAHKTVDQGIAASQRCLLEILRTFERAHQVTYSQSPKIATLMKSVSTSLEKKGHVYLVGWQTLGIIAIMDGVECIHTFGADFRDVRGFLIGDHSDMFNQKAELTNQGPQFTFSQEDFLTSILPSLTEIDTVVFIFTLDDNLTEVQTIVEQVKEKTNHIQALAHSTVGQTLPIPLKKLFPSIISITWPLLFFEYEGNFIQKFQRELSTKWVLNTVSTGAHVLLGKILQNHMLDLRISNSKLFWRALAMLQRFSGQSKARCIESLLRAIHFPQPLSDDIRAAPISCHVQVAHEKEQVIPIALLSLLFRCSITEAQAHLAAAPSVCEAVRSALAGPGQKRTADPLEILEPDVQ
Sequence of Arylsulfatase A (Homo sapiens) (P15289 whole entry, looked up): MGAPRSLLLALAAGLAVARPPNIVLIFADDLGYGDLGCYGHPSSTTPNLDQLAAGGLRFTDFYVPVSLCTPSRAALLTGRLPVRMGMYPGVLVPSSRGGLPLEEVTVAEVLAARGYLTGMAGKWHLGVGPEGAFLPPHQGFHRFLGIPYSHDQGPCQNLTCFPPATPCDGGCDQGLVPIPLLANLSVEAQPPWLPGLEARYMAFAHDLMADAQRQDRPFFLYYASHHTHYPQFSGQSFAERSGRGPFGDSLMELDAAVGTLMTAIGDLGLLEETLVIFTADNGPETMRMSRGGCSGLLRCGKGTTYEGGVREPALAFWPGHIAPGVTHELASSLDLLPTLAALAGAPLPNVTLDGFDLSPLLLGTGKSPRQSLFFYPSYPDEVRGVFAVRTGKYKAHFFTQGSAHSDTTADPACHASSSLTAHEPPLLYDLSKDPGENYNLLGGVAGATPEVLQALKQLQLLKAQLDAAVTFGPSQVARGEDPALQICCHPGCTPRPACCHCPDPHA

Row | SMILES | Potency [1] | outcome [2] | Potency [3] | outcome [4] | outcome [5] | outcome [6] | Potency [7] | outcome [8] | outcome [9] | max response [10] | max response [11] | max response [12] | outcome [13]
1 | O=C(CCCN1CCC(O)(c2cccc(C(F)(F)F)c2)CC1)c1ccc(F)cc1 | inactive | inactive | inactive | inactive | inactive | inactive | inactive | – | – | – | – | – | –
2 | OCCN1CCN(CCCN2c3ccccc3C=Cc3ccccc32)CC1 | inactive | inactive | inactive | inactive | inactive | inactive | inactive | – | – | – | – | – | –
3 | NC(=O)N1c2ccccc2C=Cc2ccccc21 | inactive | inactive | inactive | inactive | inactive | inactive | inactive | inactive | inactive | -1.67% and -8.32% | -9.6% and 15.5% | -11.6% and -13.8% | inactive
4 | Cc1ccc(Cl)c(Nc2ccccc2C(=O)O)c1Cl | inactive | inactive | inactive | inactive | inactive | inactive | inactive | – | – | – | – | – | –
5 | CCn1nc(C(=O)O)c(=O)c2cc3c(cc21)OCO3 | inactive | – | – | – | – | – | – | – | – | – | – | – | –
6 | CCCOc1ccccc1-c1nc2n[nH]nc2c(=O)[nH]1 | inactive | inactive | inactive | inactive | inactive | inactive | inactive | – | – | – | – | – | –
7 | CC(C)(Oc1ccc(CCNC(=O)c2ccc(Cl)cc2)cc1)C(=O)O | inactive | inactive | inactive | inactive | inactive | inactive | inactive | inactive | – | -11.9% | 5.91% and 17.9% | -0.154% | inactive
8 | Cc1nnc(SCC2=C(C(=O)O)N3C(=O)[C@@H](NC(=O)Cn4cnnn4)[C@H]3SC2)s1 | inactive | inactive | inactive | inactive | inactive | inactive | inactive | – | – | – | – | – | –
9 | O=C(O)CCCCCCCC(=O)O | inactive | inactive | inactive | inactive | inactive | inactive | inactive | inactive | – | -8.37% | – | -0.211% | inactive
10 | CN1C(=O)CC[C@H]1c1cccnc1 | inactive | inactive | inactive | inactive | inactive | inactive | inactive | – | – | – | – | – | –
11 | Cc1nc2c([nH]1)c(=O)n(C)c(=O)n2Cc1ccco1 | inactive | inactive | inactive | inactive | inactive | inactive | inactive | – | – | – | – | – | –
12 | CN(C)CCCN1c2ccccc2Sc2ccccc21 | inactive | inactive | inactive | inactive | inactive | inactive | inactive | – | – | – | – | – | –
13 | CCCN(CCC)C(=O)C(CCC(=O)O)NC(=O)c1ccccc1 (stereo not given) | inactive | inactive | inactive | inactive | inactive | inactive | inactive | – | – | – | – | – | –
14 | COC(=O)C1=C(C)NC(C)=C(C(=O)OCCN(C)Cc2ccccc2)C1c1cccc([N+](=O)[O-])c1 (stereo not given) | inactive | inactive | 16.4 µM (active) | inactive | – | – | – | – | – | – | – | – | –
15 | NC(N)=NC(=O)Cc1c(Cl)cccc1Cl | inactive | inactive | inactive | inactive | inactive | inactive | inactive | – | – | – | – | – | –
16 | COc1cc(Cc2cnc(N)nc2N)cc(OC)c1OC | inactive | inactive | inactive | inactive | – | – | – | inactive | inactive | 0.934% | 1.83% and 3.42% | -2.08% | inactive
17 | CCO/C([O-])=N/c1c[n+](N2CCOCC2)no1 | inactive | inactive | inactive | inactive | inactive | inactive | inactive | – | – | – | – | – | –
18 | COc1ccc(CCN(C)CCCC(C#N)(c2cc(OC)c(OC)c(OC)c2)C(C)C)cc1OC (stereo not given) | inactive | inactive | inactive | inactive | inactive | inactive | inactive | – | – | – | 12.4% and 4.11% | – | –
19 | CC(C)(C)c1ccc(C(=O)CCCN2CCC(OC(c3ccccc3)c3ccccc3)CC2)cc1 | inactive | inactive | inactive | inactive | inactive | inactive | inactive | – | – | – | – | – | –
20 | CN1CCN(C2=Nc3ccccc3Oc3ccc(Cl)cc32)CC1 | inactive | inactive | inactive | inactive | inactive | inactive | inactive | – | – | – | – | – | –
21 | CCC(=O)c1ccc2c(c1)N(CCCN(C)C)c1ccccc1S2 | inactive | inactive | inactive | inactive | inactive | inactive | inactive | – | – | – | – | – | –
22 | CNCCCN1c2ccccc2CCc2ccccc21 | 21.3 µM (active) | inactive | inactive | inactive | – | – | – | – | – | – | – | – | –
23 | CC(=O)OC(C)C[N+](C)(C)C (stereo not given) | inactive | inactive | inactive | inactive | inactive | inactive | inactive | – | – | – | – | – | –
24 | CCN(Cc1ccncc1)C(=O)C(CO)c1ccccc1 (stereo not given) | inactive | inactive | inactive | inactive | inactive | inactive | inactive | – | – | – | – | – | –
